A549 tox = A549 cytotoxicity, counter-screen for Nrf2 inhibitors; 390,000 compounds, 0.16% hits; A549 ARE-Fluc cells, CellTiter-Fluor viability, 18-24 h; Potency, µM (titrated, usually from 46 µM), for inactives: at the top dose activity change, negative = cytotoxicity, usual class: inhibitors; AID 504648; also: potency is read from the fitted curve at half-maximal effect
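A549 ARE-Fluc cells in 5% FBS OPTI-MEM, 5000 cells/well, rested 2 h then exposed to compounds in concentration-response for 18-24 h at 37 °C. Viability by CellTiter-Fluor fluorescence (Ex 405/Em 525) after 30 min; luciferase luminescence (BugLite, 15 min, RT) read afterwards.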
PI4K2A inh = PI4K2A (human) kinase inhibition; Q9BTU6; activity change, negative = inhibition, % at 76.9 µM; purified PI4K2A, ADP-Glo luminescence, 1 h; active compounds read low; AID 1346378; 420,000 compounds, 0.13% hits; in the data active = activity change below about -50%; inconclusive = mostly about -30% to -49%;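 also: -100% = wells without enzyme as full effect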
Target sequence (Q9BTU6 whole entry, looked up): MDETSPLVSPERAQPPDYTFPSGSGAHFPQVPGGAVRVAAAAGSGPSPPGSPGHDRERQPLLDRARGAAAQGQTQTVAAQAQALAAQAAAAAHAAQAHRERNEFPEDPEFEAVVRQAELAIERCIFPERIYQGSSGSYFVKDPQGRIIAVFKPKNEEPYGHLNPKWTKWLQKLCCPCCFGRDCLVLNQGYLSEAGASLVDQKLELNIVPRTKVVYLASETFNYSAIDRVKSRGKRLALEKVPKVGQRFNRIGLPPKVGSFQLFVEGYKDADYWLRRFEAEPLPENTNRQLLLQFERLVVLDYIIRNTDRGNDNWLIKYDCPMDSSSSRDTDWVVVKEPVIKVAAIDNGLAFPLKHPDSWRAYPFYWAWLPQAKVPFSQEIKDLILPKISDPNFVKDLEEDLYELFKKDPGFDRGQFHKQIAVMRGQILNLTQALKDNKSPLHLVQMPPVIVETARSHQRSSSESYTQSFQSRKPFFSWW
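ADP-Glo luminescence measured ADP generated by PI4K2A enzyme (4 ug/mL before mixing) with 1.2 mM PI substrate (pre-mix) and 300 microM ATP (pre-mix). Tris pH7.5 buffer with MgCl2, Triton X-100; 1 h reaction at ambient temperature.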
KB-V1 MDR tox = KB-V1 MDR subline cytotoxicity; Potency, µM (titrated, usually from 46.1 µM), hits mostly cytotoxic; AID 1347076; 400,000 compounds, 3.4% hits; KB-V1 MDR cells viability, CellTiter-Glo, 72 h; also: potency is read from the fitted curve at half-maximal effect; nearly all actives have a fitted effect of over 60% in size
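Cytotoxicity via CellTiter-Glo luminescence after 72 h compound exposure at 37 degrees C. Cells: drug-selected KB-V1 line, DMEM phenol-red free plus 10% FBS. Compounds tested at multiple concentrations; normalized data fitted to concentration-effect curves.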
KB-3-1 cytotox = kills parental KB-3-1 adenocarcinoma cells | Potency, µM (series often up to 46.1 µM), usual class: cytotoxic | KB-3-1 viability, CellTiter-Glo ATP luminescence, 72 h | 400,000 compounds, 1.4% hits; also: potency is read from the fitted curve at half-maximal effect; nearly all actives have a fitted effect of over 60% in size
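Luminescent ATP read-out (CellTiter-Glo) measures survival of drug-naive KB-3-1 cells after 72 h compound exposure at 37 °C. Titration series was screened from lowest to highest concentration, with DMSO vehicle plates as background controls.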
Nrf2 block = blocks Nrf2 signaling; A549 ARE-Fluc reporter, luciferase luminescence, 18-24 h; Potency, µM (highest dose often 46 µM), inactives show at the highest dose activity change, negative = inhibition, actives largely listed as inhibitors; 360,000 compounds, 2.1% hits; AID 504444; also: potency is read from the fitted curve at half-maximal effect; nearly all actives have a fitted effect of over 60% in size
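Concentration-response testing used A549 ARE_Fluc cells at 5000 cells/well. Following an 18-24 h compound incubation, viability was read by fluorescence (Ex 405/Em 525) and luciferase output by luminescence.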
Giardia killer = Giardia lamblia killing; Giardia lamblia trophozoite viability; activity change, % at 7.66 µM, hits read low; 340,000 compounds, 0.15% hits; in the data active = activity change below about -80%; inconclusive = between about -30% and that limit;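 also: parasites exposed to compound for two days anaerobically before the ATP read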
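Killing of trophozoites was scored by loss of ATP luminescence after a 48 hrs anaerobic exposure to compounds at 37 deg C, using 100 cells per well.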
Numbers without * were called inactive; i = inactive; ? = inconclusive; . = no result shown; ! = not confirmed by another sample; [ ] = another dose, or the depositor's remark. Rows were chosen to be rich in hits. Some 5.7% of all compounds tested hit in one or more screens of this group. Unless noted, calls follow the shape of the dose curve; as a rule, active = well fitted curve in the direction sought with a large enough effect; inconclusive = small, poorly fitted or top-dose-only effect, or another doubt; inactive = no such curve, though single readings can be large; an effect the other way counts as inactive or inconclusive. Unless noted, % is scaled to controls: 0 for no effect and ±100 for the full control effect.

SMILES	A549 tox	PI4K2A inh	KB-V1 MDR tox	KB-3-1 cytotox	Nrf2 block	Giardia killer
Nc1c(Br)cc(Br)c2cccnc12	-0.5%	.	.	.	-0.4%	0.5
CCC(=NC)C1=C(O)CC(c2ccccc2)CC1=O (stereo not drawn)	-3.0%	-8.8	i	i	10.7%	4.3
Cc1cccc(CNC(=O)c2ccc(-c3nc(CS(=O)(=O)c4ccccc4)c(C)o3)cc2)c1	6.1%	-18.2	i	?	?	.
O=C(COc1ccc2c(-c3ccccc3)cc(=O)oc2c1)Nc1ccc(CN2CCOCC2)cc1	6.8%	4.6	?	?	-7.7%	-20.6
Cc1ccccc1NC(=O)COC(=O)c1ccccc1OCC(=O)Nc1ccc(Br)cc1	.	.	i	i	.	.
CN(C)c1ccc(N=Nc2ccccc2C(=O)OCC(=O)NCC2CCCCC2)cc1	-12.8%	-10.1	7.31µM*	i	?	-16.1
COc1cccc(NC(CNS(=O)(=O)c2ccc(Cl)cc2)c2ccccc2)c1 (stereo not drawn)	?	-5.2	i	18.4µM*	?	.
COc1ccc(-c2cc(-c3nc4ccccn4c3NCc3ccccc3)ccc2OC)cc1	?	-4.0	?	i	14.6µM*	-2.5
COc1cccc2c1[C@H](/C=C/c1ccccc1)[C@@H]([C@H](O)COC(C)=O)OC2	.	-3.2	.	.	.	.
CCOC(=O)c1cc(C#N)c(N2CCN(C(=O)c3ccccc3)CC2)nc1C(F)(F)F	5.0%	1.4	20.6µM*	i	-21.4%	-0.9
CN(CC(=O)Nc1ccccc1Br)C(=O)c1cccc(S(=O)(=O)N2CCc3ccccc32)c1	-12.5%	4.7	18.4µM*	i	?	0.0
CCOc1ccc(NC(=O)CC2C(=O)N(c3ccccc3)C(=O)N2CCc2ccc(OC)cc2)cc1 (stereo not drawn)	-7.1%	-3.7	i	i	1.9%	.
CCc1ccccc1NC(=O)Nc1cc(C(=O)NCc2cccc(F)c2)ccc1N1CCCC1	-26.3%	-0.6	i	i	.	.
CN(C)c1ccc(Cc2cc3c(O)ccc(O)c3cc(Cc3ccc(N(C)C)cc3)c2=O)cc1	-19.9%	-56.4*	i	?	3.3%	-17.8
CCOC(=O)CC[C@@H]1CC[C@]2(CCCN(Cc3ccc(Cl)cc3)C2)O1	.	1.3	.	.	.	.
Cc1nnc(NC(=O)c2nc(S(=O)(=O)Cc3ccccc3)ncc2Cl)s1	?	-15.5	?	10.3µM*!	?	-18.2
Cc1cnc(NC(=O)c2nn(C)cc2[N+](=O)[O-])s1	-6.5%	3.6	?	?	?	-5.6
CCCCn1c(=NC(=O)c2c(-c3c(F)cccc3Cl)noc2C)c(C(=O)OCC)cc2c(=O)n3ccccc3nc21	0.5%	-3.1	i	i	-3.9%[9.27 µM]	.
Cc1cccc(-c2nnc(-c3cccc(NC(=O)Cc4cccs4)c3)o2)c1	?	3.1	20.6µM*	i	20.6µM*	-5.8
CC(/C=N\NC(=O)CSc1nnc(-c2ccc(Br)cc2)n1-c1ccccc1)=C\c1ccco1	.	-2.7	.	.	.	.
CCCOC(=O)C(C)n1nnc2sc(-c3ccccc3)cc2c1=O (stereo not drawn)	-1.5%	11.6	i	i	20.6µM*	.
O=C(O)c1cc([N+](=O)[O-])ccc1N1CCCCC1	-18.0%	-2.1	i	i	10.0%	38.8
COc1ccccc1NC(=O)c1ccc2ccccc2c1	14.7%	.	.	.	?	.
CCCCCCCCN1C(=O)[C@H](CC(=O)N2CCSCC2)C[C@@]2(C(=O)OCC)CCCC=C12	.	-0.2	23.1µM*	?	.	.
Cc1cccc(Cc2c(C)nc3c(-c4ccccc4)c(C)[nH]n3c2=O)c1	?	6.5	i	10.3µM*	5.8µM*	.
SMILES	A549 tox	PI4K2A inh	KB-V1 MDR tox	KB-3-1 cytotox	Nrf2 block	Giardia killer
O=c1c2cc(NC(=S)NCCN3CCCCCC3)ccc2nc2n1CCCCC2	11.8%	5.1	i	i	?	7.3
O=c1cc(O)c2sc(Nc3ccc(F)c(Cl)c3)nc2[nH]1	1.5%	-2.0	i	20.6µM*	?	-8.4
O=C(NCC(c1cccnc1)N1CCN(c2ccccc2F)CC1)c1cccc(Cl)c1 (stereo not drawn)	-17.3%	2.4	i	?	20.6µM*	-2.2
O=C(N/N=C/c1ccccn1)c1ccc(N/N=C/c2ccccn2)cc1	1.2%	10.0	i	i	16.4%	-8.5
CCN(Cc1ccccc1)Cc1c(O)ccc2oc(C)c(C(=O)Nc3ccccc3C)c12	-19.8%	2.4	.	.	14.9%	.
CCOC(=O)N1CCN(C(=O)c2cc(COc3ccc4ncccc4c3)on2)CC1	-12.6%	-0.6	?	?	18.4µM*	46.7
COC(=O)C1=C(C(=O)OC)[C@@]2([C@H](Cc3ccc(C)cc3)Nc3ccccc3)C=C[C@@H]1O2	.	-1.4	.	.	.	.
Cc1nn(C(C)C(=O)NCc2ccco2)c(C)c1[N+](=O)[O-] (stereo not drawn)	4.7%	-4.0	i	i	6.8%	-14.5
CC1Cc2ccccc2N1C(=O)CSc1nnc(CNc2ccccc2)o1 (stereo not drawn)	1.5%	-0.7	16.4µM*	?	12.5%	-6.3
CC(C)C(NC(=O)OCc1ccccc1)C(=O)OCC(=O)N1CCCCC1 (stereo not drawn)	0.9%	4.6	?	i	.	-7.1
COc1ccc(CCNC(=O)/C=C\c2ccccc2)cc1OC	-3.4%	2.0	i	i	-15.9%	-8.6
O=S(=O)(c1ccc(Cl)cc1)N1CCOCC1	5.1%	.	i	i	?	2.9
Cc1ccc(C(=O)N2CCN(Cc3ccc4c(c3)OCO4)CC2)cc1S(=O)(=O)N1CCOCC1	2.7%	1.0	16.4µM*	i	5.9%	-1.9
COc1ccccc1N(CC(=O)N/N=C(\C)c1cccc(Br)c1)S(C)(=O)=O	-6.6%	2.5	20.6µM*	i	-5.4%	9.6
O=C(N/N=C/c1ccsc1)c1cc(-c2cccs2)nc2ccccc12	-8.4%	-2.7	13µM*	?	9.0%	-10.9
CC(C)Oc1ccc(CNS(=O)(=O)c2ccc3c(c2)C(C)(C)C(=O)N3C)cc1	6.3%	0.7	i	i	19.3%	.
Cc1cc2ccccn2c1C(=O)c1ccc([N+](=O)[O-])cc1[N+](=O)[O-]	?	-5.9	i	i	-9.8%	-85.6*
CCN(CC)c1ccc2c(c1)OC(N)=C(C#N)C2c1cccnc1 (stereo not drawn)	?	-15.9	0.291µM*	0.0411µM*	-9.8%	8.2
CC(C)Cn1c(=O)c2ccccc2n2c(SCC(=O)N3c4ccccc4CC3C)nnc12 (stereo not drawn)	-12.7%	-0.6	1.84µM*	i	-10.9%	32.9
Cc1ccc(Cl)cc1NC(=O)c1cccc(OC(F)F)c1	-12.8%	-1.1	18.4µM*	i	-17.1%	7.1
Cc1ccc2nc(SCC(=O)c3ccc(Cl)s3)[nH]c2c1	-2.3%	-3.2	13µM*	i	1.6%	-18.6

Source: PubChem BioAssay
